Screening results as filed in PubChem.
The full list was thinned out, with hits kept by preference.
14-3-3g Raf: 14-3-3 gamma protein interaction modulation | FP, 14-3-3gamma / TMR-pS259-Raf peptide binding | P61981 | 160,000 compounds, 0.19% hits | inhibition, % at 40 µM | AID 422; in the data active = inhibition above about 30%;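 also: 0% = protein plus tracer without compound and 100% = blank with tracer alone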
Target sequence (P61981 whole entry, looked up): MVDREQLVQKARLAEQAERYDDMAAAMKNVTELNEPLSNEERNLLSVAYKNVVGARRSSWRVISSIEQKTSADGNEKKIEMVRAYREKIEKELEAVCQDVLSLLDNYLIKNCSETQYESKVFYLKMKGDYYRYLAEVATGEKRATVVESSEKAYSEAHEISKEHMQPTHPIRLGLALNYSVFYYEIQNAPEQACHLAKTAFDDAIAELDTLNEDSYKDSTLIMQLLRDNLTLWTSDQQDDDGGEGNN
* hit, by the source's call.

For Cc1ccnc(NC(c2ccc(Cl)cc2)c2ccc3cccnc3c2O)c1 (configuration not stated) the results were 14-3-3g Raf -14.
For Cc1nc2nc(Cc3ccccc3)[nH]n2c(=O)c1Cl the results were 14-3-3g Raf 5.
`O=C(Nc1nc(-c2ccc(F)cc2)cs1)c1cc(Cl)ccc1[N+](=O)[O-]` gave 14-3-3g Raf 12.
`CC(=O)C1=C(C)NC2(O)c3ccccc3C(=O)C12O` (configuration not stated) gave 14-3-3g Raf 5.
Screening Cn1c(=O)c(NC2CCCCC2)c2c3c(cccc31)C(=O)c1ccccc1-2 returned 14-3-3g Raf 32*.
For CCOc1ccc(/C(O)=C2\C(=O)C(=O)N(CCN(C)C)C2c2ccc(C)cc2)cc1C (configuration not stated) the results were 14-3-3g Raf -6.
COc1cccc(NS(=O)(=O)c2cccnc2)c1 was read as 14-3-3g Raf -5.
`C=COCCN1CCOCC1` gave 14-3-3g Raf -13.
CCCN1CCN(C(=O)c2cnc(Nc3ccc(C)c(Cl)c3)c3ccccc23)CC1 was read as 14-3-3g Raf -11.
Screening CCc1ccc(S(=O)(=O)N=C2C=C(Nc3ccc(C(=O)OC)cc3)C(=O)c3ccccc32)cc1 returned 14-3-3g Raf 33*.
O=C(O)C1Cc2c([nH]c3ccccc23)C(c2ccccc2)N1 (configuration not stated) was read as 14-3-3g Raf 5.
O=C(COc1ccc([N+](=O)[O-])cc1)Nc1ccccn1 was read as 14-3-3g Raf -13.
Screening CCCCSc1nnc2c(n1)OC(c1ccccc1)Nc1ccccc1-2 (configuration not stated) returned 14-3-3g Raf -3.
O=C1c2cccc(Cl)c2C(=O)c2c1cccc2N1CCOCC1 was read as 14-3-3g Raf 4.
`CCOc1ccccc1NC(=O)C1=C(C)NC(=O)NC1c1ccccc1Cl` (configuration not stated) gave 14-3-3g Raf 1.
CCSc1nnc2c(n1)OC(c1ccc3ccccc3c1)Nc1ccccc1-2 (configuration not stated) was read as 14-3-3g Raf 139*.
Screening O=C(O)c1cc(-c2ccc(C=Nc3ccccc3)o2)ccc1Cl returned 14-3-3g Raf -41.
Screening CCC(=O)NC(=Nc1nc(C)c2cc(OC)ccc2n1)NC(=O)CC returned 14-3-3g Raf -2.
For Cc1nc2nc(SCC(=O)Nc3ccccc3C(F)(F)F)nn2c(C)c1Cc1ccccc1F the results were 14-3-3g Raf 7.
Screening COc1ccc(-c2oc(NC(=O)C(F)(F)F)c(C#N)c2-c2ccc(OC)cc2)cc1 returned 14-3-3g Raf -7.
`CCSc1nnc2c(n1)OC(c1ccc(CC)cc1)Nc1ccccc1-2` (configuration not stated) gave 14-3-3g Raf 18.
Screening C=CCSc1nnc2c(n1)OC(c1ccc(C(=O)OC)cc1)Nc1ccccc1-2 (configuration not stated) returned 14-3-3g Raf -51.
`C=CCSc1nnc2c(n1)OC(c1cccnc1)Nc1ccccc1-2` (configuration not stated) gave 14-3-3g Raf -17.
CC(C)C1=CC23CCC4C(C)(C(=O)O)CCCC4(C)C2CC1C1C(=O)N(c2ccc(O)cc2)C(=O)C13 (configuration not stated) was read as 14-3-3g Raf -24.
Cc1cccn2cc(-c3cccc(NC(=O)CC(C)C)c3)nc12 was read as 14-3-3g Raf -10.
`CC(=O)Nc1ccc(S(=O)(=O)N2CCN(c3ccc([N+](=O)[O-])c(NCc4ccco4)c3)CC2)cc1` gave 14-3-3g Raf 6.
For CN(c1ccc(N2C(=O)C3CC=CCC3C2=O)cc1[N+](=O)[O-])C1CCCCC1 (configuration not stated) the results were 14-3-3g Raf -7.
CCOc1ccc(/C(O)=C2\C(=O)C(=O)N(CCN3CCOCC3)C2c2ccc(Cl)cc2)c(C)c1 (configuration not stated) was read as 14-3-3g Raf -11.
For O=C1c2ccccc2-c2onc3ccc(NCc4ccco4)c1c23 the results were 14-3-3g Raf 82*.
`O=C(NC1CCCCC1)c1cc2nc(-c3ccccc3)cc(-c3ccccc3)n2n1` gave 14-3-3g Raf -7.
For C=CCSc1nnc2c(n1)OC(c1ccc([N+](=O)[O-])cc1)Nc1ccccc1-2 (configuration not stated) the results were 14-3-3g Raf -41.
O=C(CSc1nccn1-c1cccc(Cl)c1)NC1CCCCC1 was read as 14-3-3g Raf -4.
For Cc1ccc(S(=O)(=O)Nc2cc(C(=O)NCc3cccnc3)ccc2N2CCCCC2)cc1 the results were 14-3-3g Raf 37*.
Screening O=C(CN1CCN(Cc2ccccc2Cl)C1=O)NCc1cccnc1 returned 14-3-3g Raf -5.
`CN1CCc2c(sc(/N=C/c3ccco3)c2C(N)=O)C1` gave 14-3-3g Raf 48*.
Cc1ccc(NC(=O)N2CCCN(Cc3ccccc3F)C2)cc1C was read as 14-3-3g Raf 1.
